Experimental data from PubChem BioAssay.
The source made the active and inactive calls.

How the values were obtained:
[1] = optical density shifts of acrAB sulA E. coli – strain DRC41, OD650, 48 h, E. coli filamentation inducer project, primary screen (AID 1152); conditions: higher = more signal, called active from +8 up or from −8 down;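 further: E. coli MC1000 strain DRC41 lacking acrAB efflux pump and sulA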
[2] = probe aLefty1 binding on compound microarray – biochemical, small-molecule microarray, 635/667 nm fluorescence, primary screen (AID 1153); conditions: higher = more signal;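 further: score merges spot fluorescence with signal-to-noise ratio from the scanned slide images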
[3] = plasmodial surface anion channel blockers, osmotic lysis – cell-based, P. falciparum Indochina, OD700, 1 h, primary screen (AID 1154); conditions: P. falciparum Indochina infected RBC osmotic lysis, higher = more signal, called active from +8 up or from −8 down
[4] = plasmodial surface anion channel blockers, osmotic lysis – cell-based, P. falciparum Indochina, OD700, 2 h, primary screen (AID 1155);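 further: lysis reports solute entry through the parasite surface anion channel PSAC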; conditions: P. falciparum Indochina infected erythrocytes, higher = more signal, called active from +8 up or from −8 down
[5] = changes in parasitized red cell lysis, either direction – P. falciparum Indochina, OD700, 3 h, PSAC antagonist project, primary screen (AID 1156); conditions: P. falciparum-infected erythrocytes, osmotic lysis, higher = more signal, called active from +8 up or from −8 down
[6] = plasmodial surface anion channel blockers, osmotic lysis – cell-based, P. falciparum Indochina, OD700, 18 h, primary screen (AID 1157); conditions: P. falciparum Indochina infected erythrocytes, osmotic lysis OD700, 18 h; higher = more signal, called active from +8 up or from −8 down
[7] = S6 kinase pathway phospho-S6 level changes – cell-based, A549, cytoblot, luminescence, serum-stimulated, primary screen (AID 1158); conditions: 5 h, higher = more signal;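 further: serum-stimulated A549 lung adenocarcinoma cells; signal is phosphorylated S6 detected by cytoblot immunostaining with HRP secondary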
[8] = biological target: NADPH oxidase 2 (Homo sapiens) (UniProt P04839); assay: compounds shifting NOX2 Amplex Red fluorescence – cell-based, HEK293-NOX2, PMA-stimulated, NOX inhibitor project, primary screen (AID 1159); conditions: 45 min, higher = more signal, called active from +8 up or from −8 down; further: test concentration not given here
Chain of NADPH oxidase 2 (Homo sapiens) (P04839 whole entry, looked up): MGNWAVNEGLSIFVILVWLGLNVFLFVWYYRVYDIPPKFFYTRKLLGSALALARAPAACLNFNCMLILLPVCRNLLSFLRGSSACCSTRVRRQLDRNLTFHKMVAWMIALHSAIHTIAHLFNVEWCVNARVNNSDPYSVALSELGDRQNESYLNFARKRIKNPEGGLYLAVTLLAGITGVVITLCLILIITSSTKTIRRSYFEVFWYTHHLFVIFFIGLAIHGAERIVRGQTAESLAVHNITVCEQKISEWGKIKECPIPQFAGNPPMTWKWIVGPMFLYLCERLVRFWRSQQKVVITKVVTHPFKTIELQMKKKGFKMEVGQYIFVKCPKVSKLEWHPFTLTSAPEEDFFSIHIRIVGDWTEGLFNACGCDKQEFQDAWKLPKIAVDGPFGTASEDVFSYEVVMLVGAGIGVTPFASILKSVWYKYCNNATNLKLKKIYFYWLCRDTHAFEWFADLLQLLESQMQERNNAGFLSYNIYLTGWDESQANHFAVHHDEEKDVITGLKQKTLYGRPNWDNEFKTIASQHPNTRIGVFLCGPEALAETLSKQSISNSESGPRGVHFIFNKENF

[9] = biological target: NADPH oxidase 4 (Homo sapiens) (UniProt Q9NPH5); assay: compounds shifting NOX4 Amplex Red fluorescence – cell-based, HEK293-NOX4, tetracycline-induced, NOX inhibitor project, primary screen (AID 1160); conditions: HEK293-NOX4, Amplex Red H2O2 fluorescence, 45 min; higher = more signal, called active from +8 up or from −8 down
Chain of NADPH oxidase 4 (Homo sapiens) (Q9NPH5 whole entry, looked up): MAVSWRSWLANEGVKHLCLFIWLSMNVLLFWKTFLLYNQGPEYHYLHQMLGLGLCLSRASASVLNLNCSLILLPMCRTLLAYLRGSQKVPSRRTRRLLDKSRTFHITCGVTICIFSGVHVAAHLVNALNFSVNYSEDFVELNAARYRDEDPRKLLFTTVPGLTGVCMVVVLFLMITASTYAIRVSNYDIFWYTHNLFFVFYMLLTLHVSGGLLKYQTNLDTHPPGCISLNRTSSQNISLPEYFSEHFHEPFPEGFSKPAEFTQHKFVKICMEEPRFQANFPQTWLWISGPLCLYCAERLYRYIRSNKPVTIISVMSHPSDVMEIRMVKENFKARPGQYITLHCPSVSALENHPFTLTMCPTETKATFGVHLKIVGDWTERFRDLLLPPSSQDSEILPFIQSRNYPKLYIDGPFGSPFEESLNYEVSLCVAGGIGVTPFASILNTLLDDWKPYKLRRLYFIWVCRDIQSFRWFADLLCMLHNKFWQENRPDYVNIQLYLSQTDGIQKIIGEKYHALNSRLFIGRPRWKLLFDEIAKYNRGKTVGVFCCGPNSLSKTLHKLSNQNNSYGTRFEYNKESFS

[10] = biological target: NADPH oxidase 5 (Homo sapiens) (UniProt Q96PH1); assay: compounds shifting NOX5 Amplex Red fluorescence – cell-based, HEK293-NOX5, NOX inhibitor project, primary screen (AID 1161); conditions: HEK293-NOX5, ionomycin, 45 min, higher = more signal
Chain of NADPH oxidase 5 (Homo sapiens) (Q96PH1 whole entry, looked up): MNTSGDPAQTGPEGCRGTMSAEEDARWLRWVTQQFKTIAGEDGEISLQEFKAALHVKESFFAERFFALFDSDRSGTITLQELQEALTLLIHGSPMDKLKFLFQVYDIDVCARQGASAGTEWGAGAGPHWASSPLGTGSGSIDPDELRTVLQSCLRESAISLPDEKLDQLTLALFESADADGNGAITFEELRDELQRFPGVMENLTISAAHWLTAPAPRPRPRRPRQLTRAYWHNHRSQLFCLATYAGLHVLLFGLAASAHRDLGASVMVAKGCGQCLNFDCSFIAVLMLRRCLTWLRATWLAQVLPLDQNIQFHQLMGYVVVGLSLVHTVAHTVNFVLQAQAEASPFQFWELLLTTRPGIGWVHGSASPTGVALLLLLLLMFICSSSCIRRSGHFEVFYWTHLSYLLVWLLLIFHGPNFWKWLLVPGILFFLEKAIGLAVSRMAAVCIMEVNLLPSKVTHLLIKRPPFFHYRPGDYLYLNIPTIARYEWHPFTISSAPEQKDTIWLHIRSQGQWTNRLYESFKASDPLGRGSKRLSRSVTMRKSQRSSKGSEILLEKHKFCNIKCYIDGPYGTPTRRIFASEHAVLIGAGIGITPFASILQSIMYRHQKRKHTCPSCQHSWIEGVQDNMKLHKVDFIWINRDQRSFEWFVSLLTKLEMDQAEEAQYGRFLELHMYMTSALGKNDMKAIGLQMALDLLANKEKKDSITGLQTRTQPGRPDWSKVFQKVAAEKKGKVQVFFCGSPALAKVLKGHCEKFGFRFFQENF

| Compound | z-score [1] | composite z-score [2] | z-score [3] | z-score [4] | z-score [5] | z-score [6] | z-score [7] | z-score [8] | z-score [9] | z-score [10] |
| --- | --- | --- | --- | --- | --- | --- | --- | --- | --- | --- |
| C=C(C(=O)CC[C@H](OC(C)=O)c1ccc(OCCO)cc1)C(C)C | 2.32 (inactive) | 0.0004 | 1.73 (inactive) | -0.266 (inactive) | -1.84 (inactive) | -0.944 (inactive) | 0.823 | -3.44 (inactive) | -1.75 (inactive) | -3.36 |
| CN(C)CCCNC(=O)[C@@]1(Cc2ccccc2I)c2ccccc2C(=O)N(Cc2ccccc2C(F)(F)F)[C@H]1c1ccc(CO)cc1 | -2.14 (inactive) | -0.0536 | 11.8 (active) | 1.49 (inactive) | -0.231 (inactive) | 0.649 (inactive) | -0.349 | -10 (active) | -4.55 (inactive) | -4.63 |
| CC(C)(C)OC(=O)CC[C@@]1(C(=O)O)N=C(c2ccc(OCCCO)cc2)O[C@@H]1c1ccccc1N=[N+]=[N-] | 0.592 (inactive) | 0.266 | 31.5 (active) | 28.4 (active) | 1.79 (inactive) | 7.51 (inactive) | -0.342 | -0.0442 (inactive) | 1.69 (inactive) | 0.907 |
| COC(=O)C(CC#Cc1ccc2c(c1)[C@]1(C(=O)N2)[C@H](C(=O)NC[C@H](O)c2ccccc2)[C@H]2C(=O)O[C@H](c3ccccc3)[C@H](c3ccccc3)N2[C@@H]1c1ccc(OCCO)cc1)C(=O)OC | -0.658 (inactive) | 1.78 | 5.95 (inactive) | 2.11 (inactive) | 0.0313 (inactive) | 1.1 (inactive) | 0.161 | 1.39 (inactive) | 0.865 (inactive) | 1.41 |
| COCCOC(=O)N1C(=O)[C@@]2(c3cc(C#CCCO)ccc31)[C@H](C(=O)NC[C@H](O)c1ccccc1)[C@H]1C(=O)O[C@H](c3ccccc3)[C@H](c3ccccc3)N1[C@@H]2c1ccc(O)cc1 | 1.53 (inactive) | 0.0509 | 1.35 (inactive) | 0.706 (inactive) | -0.365 (inactive) | 0.435 (inactive) | 0.391 | 0.745 (inactive) | 0.698 (inactive) | 1.21 |
| O=C(CS)NCCCCCCNC(=O)[C@H]1C[C@H]2C(=O)N3CCC[C@H]3C(=O)N2[C@H]1c1cccc(OCCO)c1 | -1.17 (inactive) | 0.105 | 5.08 (inactive) | 0.331 (inactive) | -0.645 (inactive) | 0.253 (inactive) | 0.598 | 1.25 (inactive) | 0.799 (inactive) | 0.0469 |
| COCCOC(=O)N1C(=O)[C@@]2(c3ccccc31)[C@H](c1ccc(O)cc1)N1[C@H](c3ccccc3)[C@H](c3ccccc3)OC(=O)[C@H]1[C@@H]2C(=O)N1CCc2cc(OC)c(OC)cc2C1 | 0.682 (inactive) | -0.181 | 0.428 (inactive) | -0.261 (inactive) | 0.0172 (inactive) | -1 (inactive) | 1.55 | 0.343 (inactive) | 0.594 (inactive) | 1.95 |
| C=CCNC(=O)[C@@H]1[C@H]2C(=O)O[C@H](c3ccccc3)[C@H](c3ccccc3)N2[C@H](c2ccccc2OCCO)[C@@]12C(=O)Nc1ccc(C#CC3=CCCCC3)cc12 | 1.51 (inactive) | 0.454 | 1.78 (inactive) | -0.144 (inactive) | -0.458 (inactive) | 0.0442 (inactive) | 2.36 | 0.646 (inactive) | -1.35 (inactive) | -4.4 |
| [N-]=[N+]=NCc1ccccc1[C@@H]1OC(c2ccc(OCCCO)cc2)=N[C@]1(Cc1ccccc1N=[N+]=[N-])C(=O)NCc1ccccc1 | -2.95 (inactive) | 0.639 | 21.8 (active) | 4.97 (inactive) | 3.79 (inactive) | 1.33 (inactive) | -0.33 | -0.654 (inactive) | 0.0734 (inactive) | 0.235 |
| [N-]=[N+]=Nc1ccccc1C[C@]1(C(=O)NCCN2CCOCC2)N=C(c2ccc(OCCCO)cc2)O[C@H]1c1ccccc1 | 0.0623 (inactive) | 0.728 | 14.1 (active) | 1.53 (inactive) | 1.37 (inactive) | 0.766 (inactive) | -0.0135 | -1.92 (inactive) | 0.0642 (inactive) | -1.32 |
| CN1CCC(CCCO)=CC1c1ccc(CN2CCCC2)cc1 (stereo not given) | 0.112 (inactive) | 0.663 | -0.274 (inactive) | -0.201 (inactive) | -0.0797 (inactive) | -0.111 (inactive) | -0.494 | -3.22 (inactive) | -0.765 (inactive) | -0.482 |
| CC(C)NC(=O)[C@@H]1c2ccccc2C(=O)N(Cc2ccccc2)[C@H]1c1ccc(CO)cc1 | -0.355 (inactive) | 0.108 | 1.36 (inactive) | 0.573 (inactive) | 1.65 (inactive) | 0.351 (inactive) | 0.0506 | -0.767 (inactive) | 0.333 (inactive) | -1.66 |
